# Rows were chosen to be rich in hits. Some 9.4% of all compounds tested hit in one or more screens of this group.
# Rab9 promoter act – Rab9 promoter activation; Huh7 Rab9 promoter-luciferase reporter, luminescence, 24 h; Potency, µM (highest dose often 9.22 µM), inactives show top-dose activation, negative = inhibition, usual class: activators; 2.8% of 320,000 active; AID 485297; note: % of control where 0% means no effect; nearly all actives have a fitted effect of over 60% in size
#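 Cell-based reporter: Huh7 stable for Rab9 promoter-driven luciferase, plated in reduced-serum medium with 10% FBS at 1500 cells/well, compound-treated 24 h at 37 °C, luminescence read after 10 min reagent.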
# ELG1 DNA repair – blocks ELG1-dependent DNA repair in HEK293T cells | 2.3% of 330,000 active | HEK293T ELG1-luciferase reporter, luminescence, 16 h; DNA damage induced by 5-fluorouridine | Potency, µM (series often up to 46.1 µM), for the others: at the top dose activity change, negative = inhibition, actives largely listed as inhibitors | AID 504467; note: % is set by controls: 0 for no effect and ±100 for the full control effect; nearly all actives have a fitted effect of over 55% in size
#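 Step one: seed 2,000 cells per well. Step two: pin-transfer compound or DMSO alongside 5-fluorouridine. Step three: incubate 16 hr, 37 °C, 5% CO2. Step four: add ONE-Glo, wait 30 min, read luminescence.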
# FLuc modulator – inhibits or activates purified firefly luciferase, miR-21 counter-screen; purified FLuc, Km substrates, luminescence inhibition; Potency, µM (highest dose often 57.5 µM), inactives show top-dose activity change, negative = inhibition, usual class: inhibitors; 6.9% of 360,000 active;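 note: plate controls were vehicle for no effect and reference inhibitor for full effect; nearly all actives have a fitted effect of over 55% in size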
# Target sequence (P08659 whole entry, looked up): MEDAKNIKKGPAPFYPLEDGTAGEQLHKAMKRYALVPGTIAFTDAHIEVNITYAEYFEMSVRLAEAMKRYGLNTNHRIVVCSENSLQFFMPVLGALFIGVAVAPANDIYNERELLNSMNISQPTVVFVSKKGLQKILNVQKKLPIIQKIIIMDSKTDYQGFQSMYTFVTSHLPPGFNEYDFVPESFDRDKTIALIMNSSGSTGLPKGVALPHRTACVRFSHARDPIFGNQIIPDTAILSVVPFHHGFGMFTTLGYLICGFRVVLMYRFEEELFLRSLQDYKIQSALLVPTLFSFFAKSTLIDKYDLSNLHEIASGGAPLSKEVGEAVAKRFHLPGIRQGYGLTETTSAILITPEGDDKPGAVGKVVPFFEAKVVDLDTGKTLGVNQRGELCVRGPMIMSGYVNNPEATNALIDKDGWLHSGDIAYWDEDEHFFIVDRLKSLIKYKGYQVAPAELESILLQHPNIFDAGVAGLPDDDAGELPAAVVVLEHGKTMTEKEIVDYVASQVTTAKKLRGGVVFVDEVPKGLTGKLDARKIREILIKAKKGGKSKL
#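 Purified P. pyralis luciferase, 10 nM final, with Km-level 10 uM D-luciferin and 10 uM ATP in 50 mM Tris acetate pH 7.5, 10 mM Mg acetate, 0.01% Tween-20, 0.05% BSA; 6-point qHTS titration about 60 µM downward; luminescence read.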
# ELG1 genotox – inducers of genotoxicity in HEK293T ELG1-luciferase cells; 1.3% of 330,000 active; Potency, µM (doses to about 46 µM), without a hit: at the top dose activity change, positive = activation, most hits filed as activators; AID 504466; HEK293T ELG1-luciferase reporter, luminescence, 16 h; note: % of control where 0% means no effect; nearly all actives have a fitted effect of over 60% in size
#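 HEK293T cells expressing luciferase-tagged ELG1 were treated with compound or DMSO for 16 hr at 37°C. Luciferase activity was then read after 30 min with ONE-Glo at room temperature; rising signal flags genetic stress.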
# SMN2 splice up – enhancers of SMN2 splice variant expression | HEK293 SMN2-luciferase splicing reporter, luminescence, 30-36 h | Potency, µM (series often up to 46.1 µM), without a hit: top-dose activity change, positive = activation, actives largely listed as activators | 2.8% of 210,000 active | AID 1458; note: % of control where 0% means no effect; nearly all actives have a fitted effect of over 55% in size
#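 qHTS luciferase splicing reporter: luminescence rises when SMN2 exon 7 is included in transfected HEK293 cells. Compound exposure lasted 30-36 h at 37C, with 4.5 mM final sodium butyrate as control, followed by a ONE-Glo read.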
# NPC1 promoter act – activators of NPC1 promoter; Huh7 NPC1 promoter luciferase reporter, 24 h; Potency, µM (series often up to 9.22 µM), for inactives: at the highest dose activation, actives largely listed as activators; 2.4% of 320,000 active; note: % of control where 0% means no effect; nearly all actives have a fitted effect of over 60% in size
#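 Compounds in DMSO were transferred onto Huh7 NPC1-luciferase reporter cells pre-incubated 2 h; after 24 h at 37 °C, Amplite reagent was dispensed and luminescence recorded 10 min later.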
# ELG1 FLuc counter – luciferase inhibition in cell-free luciferin readout for ELG1 hits. 3% of 350 active. shares compounds with ELG1 DNA repair. cell-free firefly luciferase luminescence counter-screen, ViewLux. Potency, µM (titrated, usually from 46.1 µM), for inactives: at the highest dose activity change, negative = inhibition, hits mostly inhibitors. AID 624247; note: % is set by controls: 0 for no effect and ±100 for the full control effect
# ELG1-Luc inh – human ELG1 repair inhibition, luciferase-tagged ELG1 confirmation. 68% of 670 active. HEK293T ELG1-luciferase levels, luminescence; cells co-treated with 5-fluorouridine. shares compounds with ELG1 DNA repair. Potency, µM (doses to about 46.1 µM), for inactives: at the top dose activity change, negative = inhibition, actives largely listed as inhibitors; note: % is set by controls: 0 for no effect and ±100 for the full control effect; nearly all actives have a fitted effect of over 55% in size
# ELG1 MMS Luc – confirmation of human ELG1 repair inhibitors, MMS stimulated; shares compounds with ELG1 DNA repair; HEK293T luciferase-tagged ELG1 level, MMS stimulated; Potency, µM (highest dose often 46.1 µM), for inactives: at the top dose activity change, negative = inhibition, most hits filed as inhibitors; 53% of 670 active; AID 624249; note: % is set by controls: 0 for no effect and ±100 for the full control effect; nearly all actives have a fitted effect of over 60% in size
# ELG1 5FU viab – confirmation of ELG1 repair inhibitors: viability with 5FU; shares compounds with ELG1 DNA repair; Potency, µM (series often up to 46.1 µM), inactives show at the top dose activity change, negative = viability loss, hits mostly cytotoxic; 670 tested, under 10 active; AID 624250; cell viability with 5-FU, ELG1-dependent repair;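 note: ELG1-luc HEK293T cells cotreated with 5-fluorouridine at 10 µM final; viability measured 16 h after compound addition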
# ELG1 MMS cell – confirmation of ELG1 repair inhibitors: viability with MMS; shares compounds with ELG1 DNA repair; Cell viability with MMS, ELG1-dependent DNA repair; Potency, µM (series often up to 46.1 µM), without a hit: at the top dose activity change, negative = viability loss, usual class: cytotoxic; 33% of 670 active;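 note: ELG1-luc HEK293T cells co-treated with 10 µM MMS; viability read 16 h after compound addition; % is set by controls: 0 for no effect and ±100 for the full control effect; nearly all actives have a fitted effect of over 60% in size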
# Cell viab unstim – counter-screen for ELG1 repair inhibitors: unstimulated cell viability | shares compounds with ELG1 DNA repair | cell viability counter-screen, unstimulated, luminescence | Potency, µM (top dose mostly 45.9 µM), for the others: at the top dose activity change, negative = loss of viability, hits mostly cytotoxic | 8% of 900 active | AID 624252;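 note: compound exposure lasted 16 hours before reading; % is set by controls: 0 for no effect and ±100 for the full control effect; nearly all actives have a fitted effect of over 55% in size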
# FLuc biochem – firefly luciferase inhibition counter-screen; shares compounds with ELG1 DNA repair; purified firefly luciferase, luminescence counter-screen; Potency, µM (titrated, usually from 57.5 µM), for the others: at the highest dose activity, negative = inhibition, actives largely listed as inhibitors; 10% of 350 active; AID 624253; note: % is set by controls: 0 for no effect and ±100 for the full control effect
# * hit, by the source's call; ? = inconclusive; · = no result given. Calls come from the whole dose curve; as a rule, active = well fitted curve in the direction sought with a large enough effect; inconclusive = small, poorly fitted or top-dose-only effect, or another doubt; inactive = no such curve, though single readings can be large; an effect the other way counts as inactive or inconclusive. Potency is the fitted concentration of half-maximal effect.
SMILES,Rab9 promoter act,ELG1 DNA repair,FLuc modulator,ELG1 genotox,SMN2 splice up,NPC1 promoter act,ELG1 FLuc counter,ELG1-Luc inh,ELG1 MMS Luc,ELG1 5FU viab,ELG1 MMS cell,Cell viab unstim,FLuc biochem
COc1ccc(C(=O)Nc2nnc(S(=O)(=O)N3CCCCCC3)s2)cc1OC,-8%,-8%,?,4%,·,0%,·,·,·,·,·,·,·
CCOC(=O)c1c(NC(=O)C[n+]2ccc(N(C)C)cc2)sc(C)c1C,-19%,4.1µM*,4%,-16%,-68%,-22%,·,0%,19%,-3%,-8%,?,·
CCOC(=O)Cc1csc2nc(-c3ccccc3)nn12,0%,23%,-15%,0%,·,-3%,·,·,·,·,·,·,·
COc1cccc(CNC(=O)C2CCCN(c3nn4c(=O)cc(C)nc4s3)C2)c1 (centres undefined),10%,?,1%,?,-9%,-1%,1%,·,·,·,·,8%,6%
CC1(C)Cc2c(c(N3CCOCC3)nc3sc4c(=O)[nH]cnc4c23)CS1,-5%,-7%,1%,-2%,-2%,-2%,6%,14µM*,6%,?,13%,-5%,3%
CCOc1ccc(CNC(=O)Cn2nc(C)n3cccc3c2=O)cc1,·,·,-3%,·,·,·,·,·,·,·,·,·,·
Cc1cccc(CCNC(=O)C2CCC(CNS(=O)(=O)c3c(C)cc(C)cc3C)CC2)c1 (centres undefined),·,·,-1%,·,·,·,·,·,·,·,·,·,·
O=C(CSc1nnc(-c2ccc(F)cc2)o1)Nc1ccc(S(=O)(=O)N2CCCCCC2)cc1,-4%,-3%,1%,0%,·,-3%,-5%,·,·,·,·,?,-7%
Clc1ccc(-c2nnc(SCc3nc4ccccc4[nH]3)o2)c(Cl)c1,1%,-24%,0%,-2%,-26%,-3%,·,·,·,·,·,·,·
CC1Cc2cc(-c3csc(NC(=O)Cc4ccccc4)n3)ccc2N1S(C)(=O)=O (centres undefined),-25%,7.3µM*,-12%,-4%,-76%,-17%,?,13µM*,5.6µM*,?,?,16µM*,-8%
